Assay outcomes deposited in PubChem by National Center for Advancing Translational Sciences (NCATS).
GLP-1R agonist = GLP-1 receptor (human) agonism. 0.007% of 380,000 active. P43220. HEK293 GLP-1R CRE-luciferase, luminescence, 4-6 h; cells express a hypersensitive GLP-1R form. Potency, µM (highest dose often 45.6 µM), for the others: at the highest dose activation, hits mostly activators. AID 624172; further: % of control where 0% means no effect
GLP-1R inv ag = inverse agonists of human GLP-1 receptor; P43220; HEK293 GLP-1R CRE-luciferase, luminescence, 24 h; GLP-1R form is constitutively active; Potency, µM (doses to about 38.3 µM), for inactives: at the highest dose activity change, negative = inhibition, most hits filed as inhibitors; 1.6% of 410,000 active; AID 624417; further: on the % scale 0 is the no-effect control and ±100 the full control effect; nearly all actives have a fitted effect of over 55% in size
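GLP-1R inverse agonism mode: basal reporter luminescence in engineered HEK293 cells measured after one day of compound exposure at 37 deg C, with a 12 min room-temperature detection step.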
PTHR1 agonist = agonists of human PTHR1 parathyroid hormone receptor; Q03431; Potency, µM (top dose mostly 115 µM), inactives show at the highest dose activation, hits mostly activators; HEK293 GP2 PTHR1 cells, GloSensor cAMP luminescence, 1 h; AID 743266; 0.075% of 410,000 active; further: nearly all actives have a fitted effect of over 55% in size
Target sequence (Q03431 whole entry, looked up): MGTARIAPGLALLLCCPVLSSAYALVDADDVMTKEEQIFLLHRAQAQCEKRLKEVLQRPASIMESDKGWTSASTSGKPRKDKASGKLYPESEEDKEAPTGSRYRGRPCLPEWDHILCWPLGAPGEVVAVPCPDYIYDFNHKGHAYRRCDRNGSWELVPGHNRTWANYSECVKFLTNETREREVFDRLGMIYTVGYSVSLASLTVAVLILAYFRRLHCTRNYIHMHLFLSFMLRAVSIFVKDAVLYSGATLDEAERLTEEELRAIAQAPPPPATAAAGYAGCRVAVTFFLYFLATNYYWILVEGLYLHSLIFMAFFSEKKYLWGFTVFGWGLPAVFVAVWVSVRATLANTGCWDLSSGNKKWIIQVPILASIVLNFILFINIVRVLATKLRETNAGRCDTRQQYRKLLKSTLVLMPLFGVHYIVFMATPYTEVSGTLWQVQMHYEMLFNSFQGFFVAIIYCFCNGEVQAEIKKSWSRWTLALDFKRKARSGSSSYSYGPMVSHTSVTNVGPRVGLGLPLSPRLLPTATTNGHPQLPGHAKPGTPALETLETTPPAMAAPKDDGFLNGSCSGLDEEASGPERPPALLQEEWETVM
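HEK-293-derived GP2 cells expressing PTHR1 and a GloSensor cAMP reporter, 3,000/well, plated overnight, given luciferin plus IBMX (each 0.5 mM as added) for 1 h at 37 °C, then compound for 1 h at 37 °C. Luminescence was read after 15 min at room temperature.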
HEK293 tox = cytotoxic in the GLP-1 receptor inverse agonist counter-screen; HEK293 cAMP-luciferase reporter cells, luminescence, 24 h; Potency, µM (series often up to 38.3 µM), inactives show at the highest dose activity change, negative = inhibition, most hits filed as inhibitors; 0.13% of 410,000 active; AID 624418;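 further: loss of luciferase light is scored as toxicity; on the % scale 0 is the no-effect control and ±100 the full control effect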
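Cells in DMEM/10% Nu serum/1% pen-strep, 1536-well format. Pre-incubated 12 h, dosed with 23 nL compound, incubated a further 24 h. Luciferase detection, 12 min at room temp, luminescence.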
Active calls of the source: *; i = inactive; ? = inconclusive; / = no result shown; [ ] = dose if it differs, or a comment. In the library only some 1.7% were active in any assay of this set; here they are far more common. The call rests on the fitted dose curve; in most records, active means well fitted curve in the direction sought with a large enough effect; inconclusive means small, poorly fitted or top-dose-only effect, or another doubt; inactive means no such curve, though single readings can be large; an effect the other way counts as inactive or inconclusive. Potency means the concentration at half of the fitted maximal effect.

SMILES	GLP-1R agonist	GLP-1R inv ag	PTHR1 agonist	HEK293 tox
COc1ccc(-c2cc3nc(C)cc(N)n3n2)cc1	-25%	7.9µM*	-33%	19%
O=C(Nc1ccccc1C(F)(F)F)c1ccc(CN2CCC(Cc3ccccc3)CC2)cc1	-2%	8.9µM*	-10%[57.5 µM]	?
Cc1cc(C)n(CCC(=O)N2CCN(S(=O)(=O)c3ccccc3)CC2)n1	1%	-9%	-11%	12%
COCC[N+]1(C)CCCCC1	8%	11%	i	6%
CSCc1c(C(=O)N2CCCc3ccccc32)oc2ccccc12	7%	8.9µM*	-1%	-1%
N#C/C(N=Nc1ccccc1O)=N\Nc1ccccc1O	-17%	?	-41%	10µM*
CCOC(=O)c1ccccc1Nc1cn(C(C)=O)c2ccccc12	4%	-5%	0%	-11%
O=C(N/N=C/c1ccc(F)cc1)c1cc(-c2ccccn2)nc2ccccc12	-8%	19%	-16%	-1%
CCOC(=O)Cc1c(C)c2c(C)nn(-c3ccccc3)c2oc1=O	0%	-8%	-14%	?
O=C(NCc1cccs1)C(Cc1ccccc1)n1cccc1 (configuration not stated)	11%	?	i	11%
CN(CC(=O)Nc1ccc(Cl)c(C(F)(F)F)c1)C(=O)c1cnccn1	1%	?	-18%	-5%
O=C(NCc1ccccc1CN1CCCC1)C1CCN(S(=O)(=O)c2ccc(F)c(F)c2)CC1	2%	?	7%	4%
Fc1ccc(C2c3[nH]c4ccccc4c3CCN2Cc2cccn2-c2ncccn2)cc1 (configuration not stated)	3%	11µM*	-17%	-22%
Cc1nc([N+](=O)[O-])cn1-c1ccc([N+](=O)[O-])cc1	6%	/	/	/
CN(C)C(=O)c1cn(-c2ccccc2)nc1-c1cccs1	15%	-9%	i	-1%
CCN(CC)S(=O)(=O)c1ccc2oc(SCC(=O)NC3CC3)nc2c1	-7%	1%	-13%	18%
Nc1ccn([C@@H]2O[C@H](CO)[C@@H](O)[C@@H]2O)c(=O)n1	-2%	?	-7%	-3%
Cc1cc(C)cc(NS(=O)(=O)c2ccc(N3CCCCS3(=O)=O)cc2)c1	/	?	-32%	-3%
COCCS(=O)(=O)N(Cc1ccc(Br)cc1)[C@@H](C)C(=O)OC	0%	3%	-3%	6%
CCOc1ccccc1CNC(=O)c1oc2c(c1C)-c1nn(Cc3cccc(Cl)c3)cc1CC2	/	?	i	-5%
CC(C)CC(NS(=O)(=O)c1ccccc1)C(=O)O (configuration not stated)	-9%	4%	i	1%
CCn1nc([N+](=O)[O-])c(C(C#N)c2nc3cc(C(F)(F)F)ccc3s2)c(Cl)c1=O (configuration not stated)	-23%	0%	-17%[57.5 µM]	5µM*
CC1(c2ccc3ccccc3c2)NC(=O)N(CC(=O)N2CCN(c3ccccc3O)CC2)C1=O (configuration not stated)	1%	11µM*	-29%	1%
COc1ccc(-c2cc3ccc(O)c(CN4CCCCC4C)c3oc2=O)cc1OC (configuration not stated)	/	2%	i	i
COc1ccc(Cc2c(-c3ccc(OC)c(OC)c3)nc3ccc(C)cn23)c(C)c1	5%	16%	-21%	-7%
SMILES	GLP-1R agonist	GLP-1R inv ag	PTHR1 agonist	HEK293 tox
CC1=C(C(=O)OC2CCCC2)C(c2coc3ccccc3c2=O)C2=C(CC(C)(C)CC2=O)N1 (configuration not stated)	15%	2.5µM*	-52%	-8%
CN1CCN(c2ccc(NC(=O)c3ccc(-c4ccc(Cl)cc4)o3)cc2)CC1	27%	4µM*	-15%	?
COc1ccc(NC(=O)CSc2nc(-c3ccccc3)[nH]c2-c2ccccc2)cc1OC	/	?	-37%	-26%
COc1ccc2cc(Br)ccc2c1CC(=O)NC(C)(C)C	2%	13µM*	i	3%
CCOC(=O)C1=C(c2ccccc2)N=c2s/c(=C\c3cccc(O)c3)c(=O)n2C1c1cccs1 (configuration not stated)	-1%	11µM*	i	-10%
CCOC(=O)c1ccccc1NC(=O)CN1C(=O)CC(c2ccccc2)Sc2ccccc21 (configuration not stated)	17%	10µM*	-15%	3%
COc1ccc(S(=O)(=O)N=Nc2c(O)[nH]c3ccccc23)cc1	-4%	0%	-15%	16%
CCN(c1ccccc1)S(=O)(=O)c1ccc(Cl)c(NC(=O)CN(C)Cc2cccc(F)c2)c1	13%	5µM*	-18%	5%
S=c1nc2ccccc2c2nc(-c3ccccc3Cl)[nH]n12	-5%	?	-10%	-48%
COc1ccc(CNC(=O)COC(=O)c2[nH]c(C)c(C(C)=O)c2C)cc1OC	-4%	10%	i	-12%
CCN(c1ccccc1)S(=O)(=O)c1ccc(Cl)c(NC(=O)CN2CCCCCC2)c1	21%	1.6µM*	-27%	0%
COc1ccc(C(=O)NC(NC(=S)Nc2ccc(S(N)(=O)=O)cc2)C(Cl)(Cl)Cl)cc1 (configuration not stated)	0%	3.2µM*	i	-6%
O=C(c1ccc(-c2nc3ccccc3s2)s1)N1CCOCC1	-5%	1.3µM*	-29%	1%
CC(C)c1ccc(S(=O)(=O)c2cnc(SCC(=O)Nc3ccc4c(c3)OCCO4)[nH]c2=O)cc1	/	5%	i	2%
c1ccc(OCCOCCN2CCN(C(c3ccccc3)c3ccccc3)CC2)cc1	-18%	7.1µM*	-65%	?
CCn1cc2nc(SCc3cccc(C(F)(F)F)c3)n(CCc3ccccc3)c(=O)c2n1	/	?	-3%	3%
Cc1ccccc1Oc1cc(-n2ncc(Cl)c(Cl)c2=O)ncn1	-22%	?	-28%	3.2µM*
COc1ccccc1-c1nnc(SCC(=O)NNC(=O)c2ccccc2F)n1C	-5%	2%	-33%	3%
C=C(C)c1cccc(C(C)(C)NC(=O)Nc2nnc(C(C)C)s2)c1	9%	10µM*	i	8%
CC1CC2(C)Oc3ccccc3CC2C(C)C1CNCCCN(C)C (configuration not stated)	-8%	0.89µM*	-5%	?
COc1ccc(-c2cc3c(=O)n(CC(=O)NCCCN4CCC(Cc5ccccc5)CC4)ncn3n2)cc1	0%	2.2µM*	-53%	-1%
COc1ccc(CNC(=O)c2ccc(NC(=O)N3CCCCc4ccccc43)cc2)c(OC)c1	/	11µM*	i	9%
CCC(C)NCC(=O)Nc1cc(S(=O)(=O)N(CC)c2ccccc2)ccc1Cl (configuration not stated)	6%	?	i	-3%
COc1ccc(-c2c3c(=O)n(C)c(=O)n(C)c3cn2-c2cccc(N)c2)cc1	/	9%	i	3%
COc1ccccc1OC(=O)c1ccc(SC)cc1OC	?	?	25%	8%
O=C(NC1CC1)c1ccc(CS(=O)c2ccccc2)o1 (configuration not stated)	-4%	8%	-2%	-11%
